B1: d6r1_design_ppi_397_dldesign_0_cycle1_af2pred (protein)
chain: GEEEEEKKRKEEIKKAIKEAAEKAKEAGPAETRPEIEAAEKLALEDPKAGMNRLLAIGAREPATAPYLVEGAEKVSALLKS
B2: d6r1_design_ppi_198_dldesign_0_cycle1_af2pred (protein)
chain: GEAEKVEKAKEKAAEKINEALALASKGAIEGDVEKVKEAKEILKEAVKEAKAVSPEAAKYAEELAKKAEEIIEAMEKSAKAAA
B3: d6r1_design_ppi_51_dldesign_0_cycle0_af2pred (protein)
chain: ALAEAQKQLAQARALVLGAEAAVEHAERSSPEEGRRALAAARDLIAQAKEKAKAAAKHPETKAEAEKLLKEAEKLEARAAAVEAAL
B4: d6r1_design_ppi_197_dldesign_0_cycle0_af2pred (protein)
chain: AAELAALEAEFRDQLEVARQAARFSPASAAAFLAGVAASLRRRLPPALGAAFAARADAAAAAARLLGEDPAAGEALFAAVLA
B5: d6r1_design_ppi_617_dldesign_0_cycle0_af2pred (protein)
chain: AAARAQALLNEALALLFEAAARSRDGAPILRAASLAAQGFLTGEAAPEALAYIEAVAKEHPEVRELILEAARLFAEAAAL
B6: d6r1_design_ppi_463_dldesign_0_cycle1_af2pred (protein)
chain: GPFEAAYAEALAEVEAEIAALKAEAEKVAAAGKKTGKTAEAAAKAEELKAKAAELEAQKESIAAQRAFRRLAAQTAAQAAAA
B7: d6r1_design_ppi_11_dldesign_0_cycle1_af2pred (protein)
chain: EMEKAQKELLEAANKAMTTLFKAAAAASAKGDNATAGQLVEAAGEVSKLAKEAVKKSPEAMKEAAKKLKEAAAAGAKLGAA
B8: d6r1_design_ppi_82_dldesign_0_cycle1_af2pred (protein)
chain: AAATQQQLTQAVRDALLARVAAVAADPSQAELLRRVTRSAVLMMGALEGLEGARAFAERAIAAAAAVGPEAAAAVREGAREGLEEYAA
B9: d6r1_design_ppi_270_dldesign_0_cycle1_af2pred (protein)
chain: EEEKREAAREITERAIEEIRAAAERAAAAGQPGAGVEAGMKIGAEAVRRVREKGTEELAEEAARRMNAALAEAIRAAMALAR
B10: d6r1_design_ppi_2_dldesign_0_cycle0_af2pred (protein)
chain: EEERRRAIEAAEGAVEAARKNLELFREAHPEATEEIARLEARVEEARREAERAREEGASVEEARRVLERARAVQAEITRALHRANLA
B11: d6r1_design_ppi_463_dldesign_0_cycle0_af2pred (protein)
chain: GLIEELLAEARAEVEAEIAARREEARRLAAEGEESEDTEEKRARAEELLAEAAEREAQADSIAAQAAFRRAAELTRQLAAAA
B12: d6r1_design_ppi_593_dldesign_0_cycle1_af2pred (protein)
chain: SKNVELAEKAQEVVKRAKEVGKLVPEKAEEIISTSNQALAYALNPHTVAKGEKLLEEATKLVEEAEKEAK
B13: d6r1_design_ppi_2_dldesign_0_cycle1_af2pred (protein)
chain: AEAKKKAIEDAEGAAEAAKKFLDLFKEAFPEAKETIAALQAKVEAAKKAAEKARKEGADVATAQAVLDQARAVQVDIINALNEATRS
B14: d6r1_design_ppi_468_dldesign_0_cycle1_af2pred (protein)
chain: AQAALDAAIAAARAAAALAREAGDDTAAAFFESAALVLEGGPANMPLAIRLTEAGIRSARARLDPATAAKVAALGEAAIAAARAAAAA
B15: d6r1_design_ppi_3_dldesign_0_cycle0_af2pred (protein)
chain: EEELARAAEAARRQAEVAEALAEQAAAADPANQPLADEARRLAERARELAERGATVEEIREALLEVSRAAARAAAALNAAVAA
B16: d6r1_design_ppi_583_dldesign_0_cycle1_af2pred (protein)
chain: MNIEELTALAEEHEAKAKALAAAGAPAIEVVSAATLAVRYYNEAAKLLAKIDPAKAKEYTAKAEAIRAAAAAYIRAQLARSAAA
B17: d6r1_design_ppi_484_dldesign_0_cycle1_af2pred (protein)
chain: GEEAERESKEALERVRELLRRLNELAAQRAAHPAELRATAAALVEAGKEALANPNASEEAKQLGAFGVTLGQTVLAALDAAAA
B18: d6r1_design_ppi_518_dldesign_0_cycle0_af2pred (protein)
chain: SAATLAQYNQLSGQASRLLMQAAQTGSVELAQQALQYAQQALQLAQQASANNAEGAKQLLEIAQATLAAVQ
B19: d6r1_design_ppi_222_dldesign_0_cycle1_af2pred (protein)
chain: SAEAAALKEEAEKLGKEALAAAEELKKVDPEKGERLKSQIKGLELQAISSYDLAAVNPAALATAKKAREQLEKLGREAKEAV
B20: d6r1_design_ppi_575_dldesign_0_cycle1_af2pred (protein)
chain: GAALAAQRAEAREVLARARAIEAQAQALAATQPAAAGIGSLARQAIELASRSLEEGLELLPSARALVEVAAGIVAAA
B21: d6r1_design_ppi_243_dldesign_0_cycle1_af2pred (protein)
chain: AEAVARAARDARAQIELAEALLKQGLAAAKTDPAQALLAYNAALAAARSAVRIAARAPEVLEEARAALAAVEAAKAKVQAQAA
B22: d6r1_design_ppi_575_dldesign_0_cycle0_af2pred (protein)
chain: SAEEEAAKEEAKAVLAQAEAILEQAKALAAQQPWAAGIAALARTAIRLAKESLEKGLELLPDAKALTEAAAGIVAAA
B23: d6r1_design_ppi_13_dldesign_0_cycle1_af2pred (protein)
chain: AAEAKAAEKAARAELAKLRAVAAANPVHGGEILLAVARAAAEVNRLIAKGLAGTPEEAKAAAEAAKAAVAKARAEAAALA
B24: d6r1_design_ppi_478_dldesign_0_cycle1_af2pred (protein)
chain: AAARAAAQQLLMEVAEELIKLGAKEAARLALRAIGLLLSDPAQGVAAAKEAAKKAKEEAPENGEELAKKLEEAAKLAAA
B25: d6r1_design_ppi_311_dldesign_0_cycle1_af2pred (protein)
chain: MTPEEVAARAAELLAWLRAQAALDPEMAALGAAGLELVLAHSPELAARAVRQLERARRMPPADALRVGALIAQAYAAQVERARA
B26: d6r1_design_ppi_239_dldesign_0_cycle1_af2pred (protein)
chain: DKAVLEEAEKVFKEALAVAEEIVAEGAKNPAYAAFAKAFAKQLKAQLAEAKKLTPEEALKAAKKLLDAAKQALKLVSE
B27: d6r1_design_ppi_62_dldesign_0_cycle0_af2pred (protein)
chain: VEEARALAESAEQAAEAGSYLLAALNLERAVRLAEELARRGEGLEEVRRIAERVAEVAKRVAESPEVRERAEEILRRAKRIIEEI
B28: d6r1_design_ppi_232_dldesign_0_cycle0_af2pred (protein)
chain: AEEFAEEAKKELEEIEKMIKEGEARADGEQIAVEAIEKAGEALKKAKEFKKKDPKVGEEAAKEFLKAINEATKAANAKAAAA
B29: d6r1_design_ppi_373_dldesign_0_cycle1_af2pred (protein)
chain: EKEELIKKAKEALEKAKKAAKEAAADPELAKKAKKLAEEAKKAVEKAKKSGKEEAKKLAEKAKAAAAKAEAYALLAQGRAAA
B30: d6r1_design_ppi_229_dldesign_0_cycle0_af2pred (protein)
chain: EEARELARRTAEEAEELIKKALPEEDRELAELAGDLVRAGAEAATTNPAQGRAAFRTAAGILRSAGAEEAAEEVERRMEEMLRRIA
B31: d6r1_design_ppi_381_dldesign_0_cycle1_af2pred (protein)
chain: DEARAIIVSSLSEAAALDPAVAPLAMRAAALSINPATAAAAMAEAIAAMRAAGATVPEVAALADRAEAAA
B32: d6r1_design_ppi_138_dldesign_0_cycle1_af2pred (protein)
chain: GKKKEEAEKLIKEAKEVKEKAEEAAKLAKELGNEEAAKAAQKAIEEAEKAIEAAKEGKLEEARLHLAKAKGYLLRAQGLIANKLAAA
B33: d6r1_design_ppi_251_dldesign_0_cycle0_af2pred (protein)
chain: DAARALLLRTAENAAQMLRLLGVDEATAEAVLARLTAAAAAGPAAFAAAARAAAAELEAQPSLNARTAGAALRTAAATAEAEIAAL
B34: d6r1_design_ppi_398_dldesign_0_cycle0_af2pred (protein)
chain: STAASLATGARVIANLFERAIEAAADPATRAEAEGLARSAAEIGALIGPELAAIAEAGLAAIGDLAAMRAELERVRALAAAA
B35: d6r1_design_ppi_30_dldesign_0_cycle0_af2pred (protein)
chain: EKEEIIKKAKELKEQAEKVLAEDVSPLAKKVAEQAIKHAEKAIEAAKAGDLEEAKAHLSSAEAFVLGLTR
B36: d6r1_design_ppi_377_dldesign_0_cycle0_af2pred (protein)
chain: EEERRRAEELRRRAEEAIERIRASTPEEAARIAGELVAWLGEEARAGTPELAEEARREMARVTREAARVLA
B37: d6r1_design_ppi_377_dldesign_0_cycle1_af2pred (protein)
chain: MEDEELAEKIRERAKEAIAQIRASSPEQAALLAGTLVAEFGEWARSGTPEVAAVAHEEMNRVTGEAAKVIA
B38: d6r1_design_ppi_203_dldesign_0_cycle1_af2pred (protein)
chain: AQEQVVKEAQQLLLAASQAISKALVRAAQGTLQQADIEAAQKLIEAAAKAAEKAPPEAKARLNKGVEGLKELLEGALQTAKLAK

Biological target: CD276, Q5ZPR3
Sequence (Q5ZPR3 whole entry): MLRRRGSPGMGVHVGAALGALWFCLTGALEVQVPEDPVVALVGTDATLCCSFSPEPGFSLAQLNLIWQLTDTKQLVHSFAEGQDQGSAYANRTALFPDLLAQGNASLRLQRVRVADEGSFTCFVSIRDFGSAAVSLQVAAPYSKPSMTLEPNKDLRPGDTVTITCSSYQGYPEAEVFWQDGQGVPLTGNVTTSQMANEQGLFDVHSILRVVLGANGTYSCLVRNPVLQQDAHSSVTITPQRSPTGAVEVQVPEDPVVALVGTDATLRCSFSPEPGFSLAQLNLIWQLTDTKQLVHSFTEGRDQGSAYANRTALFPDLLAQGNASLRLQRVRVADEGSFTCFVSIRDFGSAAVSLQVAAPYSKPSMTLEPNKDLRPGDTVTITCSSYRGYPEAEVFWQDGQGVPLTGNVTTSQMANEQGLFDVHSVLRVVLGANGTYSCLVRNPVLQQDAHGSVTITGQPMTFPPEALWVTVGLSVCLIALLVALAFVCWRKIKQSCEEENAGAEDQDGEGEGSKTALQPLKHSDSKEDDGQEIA

Binding in a display sort, inactive:
B1 not found, B2 not found, B3 not found, B4 not found, B5 not found, B6 not found, B7 not found, B8 not found, B9 not found, B10 not found, B11 not found, B12 not found, B13 not found, B14 not found, B15 not found, B16 not found, B17 not found, B18 not found, B19 not found, B20 not found, B21 not found, B22 not found, B23 not found, B24 not found, B25 not found, B26 not found, B27 not found, B28 not found, B29 not found, B30 not found, B31 not found, B32 not found, B33 not found, B34 not found, B35 not found, B36 not found, B37 not found, B38 not found
